In PubChem BioAssay (NCATS):
Inconclusive results are not listed. Entries that show only a call come without a potency. Some structures have more than one record in an assay (separate samples or runs), and their calls can disagree. The source made the active and inactive calls. Unless noted, calls follow the shape of the dose curve; as a rule, active = well fitted curve in the direction sought with a large enough effect; inconclusive = small, poorly fitted or top-dose-only effect, or another doubt; inactive = no such curve, though single readings can be large; an effect the other way counts as inactive or inconclusive.

Key:
[1] = target: Beta-2 adrenergic receptor (Homo sapiens) (UniProt P07550); assay: qHTS validation assay of beta-arrestin-biased ligands of beta2-adrenergic receptor (AID 485366)
Chain of Beta-2 adrenergic receptor (Homo sapiens) (P07550 whole entry, looked up): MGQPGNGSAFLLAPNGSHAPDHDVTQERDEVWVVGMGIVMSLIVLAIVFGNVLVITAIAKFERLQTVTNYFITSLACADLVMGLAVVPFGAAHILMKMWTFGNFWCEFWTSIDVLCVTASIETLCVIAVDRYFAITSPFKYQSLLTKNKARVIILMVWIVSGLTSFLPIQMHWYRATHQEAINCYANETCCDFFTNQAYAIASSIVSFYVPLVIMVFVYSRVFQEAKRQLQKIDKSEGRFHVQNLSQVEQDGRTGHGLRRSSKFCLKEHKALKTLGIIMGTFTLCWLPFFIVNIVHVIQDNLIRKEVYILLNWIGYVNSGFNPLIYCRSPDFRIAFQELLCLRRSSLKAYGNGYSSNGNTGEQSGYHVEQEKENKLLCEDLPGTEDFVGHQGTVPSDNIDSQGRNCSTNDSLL
Summary of the method: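 Tango cells expressing recombinant beta2-AR and beta-arrestin with tTA-driven luciferase, in DMEM with 1% FBS. Compounds were titrated up to 46 microM for 18 hr at 37 degrees C. Luminescence was read 15 min after substrate; curves were fitted and class-assigned.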

[2] = Quantitative high throughput screen for delayed death inhibitors of the malarial parasite plastid, 96 hour incubation (AID 488745); also: nearly all actives have a fitted effect of over 70% in size; also: potency is read from the fitted curve at half-maximal effect
Summary of the method: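 Growth of reporter-bearing P. falciparum in red cells is measured after 96 h with compound, covering two erythrocytic cycles. Luminescence from the integrated luciferase serves as the growth signal.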

[3] = Quantitative high throughput screen for delayed death inhibitors of the malarial parasite plastid, 48 hour incubation (AID 488752); also: nearly all actives have a fitted effect of over 65% in size; also: potency is read from the fitted curve at half-maximal effect
Summary of the method: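 One parasite generation (48 h, 37 C, 5% CO2) of luciferase-reporter P. falciparum in erythrocytes is run with test compound; decreased luminescence indicates inhibited growth.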

[4] = target: Thioredoxin reductase 1, cytoplasmic (Rattus norvegicus) (UniProt O89049); assay: qHTS Assay for Substrates of Mammalian Selenoprotein Thioredoxin Reductase 1 (TrxR1) (AID 488772);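 also: NADPH fluorescence in the first read after selenite addition and not the 8 min delta; series mostly up to about 57 µM; a drop in NADPH fluorescence below the no-compound background marks a TrxR1 substrate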
Summary of the method: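 Quantitative HTS in Tris-HCl buffer at pH 7.5 with EDTA and Tween-20, using rat TrxR1, 400 uM NADPH and 400 uM selenite (final). A fall in initial NADPH fluorescence relative to background marked substrate behaviour.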

[5] = target: Thioredoxin reductase 1, cytoplasmic (Rattus norvegicus) (UniProt O89049); assay: qHTS Assay for Inhibitors of Mammalian Selenoprotein Thioredoxin Reductase 1 (TrxR1) (AID 488773); conditions: Potency: inhibition;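 also: drop in NADPH fluorescence over an 8 min run after selenite addition; series mostly up to about 57 µM; nearly all actives have a fitted effect of over 40% in size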
Summary of the method: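 Steps: enzyme (90 nM) plus NADPH (400 uM final), 5 min at ~22 deg C; compound added, 15 min; selenite (400 uM final) added; fluorescence followed for 8 min. Concentration-response curves derived from the normalized delta values.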

[6] = target: Flap endonuclease 1 (Homo sapiens) (UniProt P39748); assay: qHTS Validation Assay for the Inhibitors of Human Flap endonuclease 1 (FEN1) (AID 488816)
Chain of Flap endonuclease 1 (Homo sapiens) (P39748 whole entry, looked up): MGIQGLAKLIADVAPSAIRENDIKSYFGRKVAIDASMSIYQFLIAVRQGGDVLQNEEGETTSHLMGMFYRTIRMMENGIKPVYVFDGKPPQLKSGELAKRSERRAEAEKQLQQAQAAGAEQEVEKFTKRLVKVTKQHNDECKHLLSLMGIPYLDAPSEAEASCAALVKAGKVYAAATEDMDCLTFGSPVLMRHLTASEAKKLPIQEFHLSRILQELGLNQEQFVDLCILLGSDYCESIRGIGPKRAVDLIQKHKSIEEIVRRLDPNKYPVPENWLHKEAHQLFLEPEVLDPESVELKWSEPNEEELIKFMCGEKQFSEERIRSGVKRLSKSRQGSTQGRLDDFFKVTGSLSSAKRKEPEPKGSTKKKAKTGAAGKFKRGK
Summary of the method: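 FEN1, dispensed as a 10 nM reagent, was preincubated with pin-transferred compounds for 15 min at room temperature before substrate was added (50 nM final). Plates were read at 0 and 15 min, and a four-parameter Hill equation was fitted to the concentration-response data.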

[7] = target: M-phase phosphoprotein 8 (Homo sapiens) (UniProt Q99549); assay: qHTS Validation Assay for Inhibitors for MPP8 Chromodomain Interactions with Methylated Histone Tails (AID 488949); also: nearly all actives have a fitted effect of over 55% in size; also: potency is read from the fitted curve at half-maximal effect
Chain of M-phase phosphoprotein 8 (Homo sapiens) (Q99549 whole entry, looked up): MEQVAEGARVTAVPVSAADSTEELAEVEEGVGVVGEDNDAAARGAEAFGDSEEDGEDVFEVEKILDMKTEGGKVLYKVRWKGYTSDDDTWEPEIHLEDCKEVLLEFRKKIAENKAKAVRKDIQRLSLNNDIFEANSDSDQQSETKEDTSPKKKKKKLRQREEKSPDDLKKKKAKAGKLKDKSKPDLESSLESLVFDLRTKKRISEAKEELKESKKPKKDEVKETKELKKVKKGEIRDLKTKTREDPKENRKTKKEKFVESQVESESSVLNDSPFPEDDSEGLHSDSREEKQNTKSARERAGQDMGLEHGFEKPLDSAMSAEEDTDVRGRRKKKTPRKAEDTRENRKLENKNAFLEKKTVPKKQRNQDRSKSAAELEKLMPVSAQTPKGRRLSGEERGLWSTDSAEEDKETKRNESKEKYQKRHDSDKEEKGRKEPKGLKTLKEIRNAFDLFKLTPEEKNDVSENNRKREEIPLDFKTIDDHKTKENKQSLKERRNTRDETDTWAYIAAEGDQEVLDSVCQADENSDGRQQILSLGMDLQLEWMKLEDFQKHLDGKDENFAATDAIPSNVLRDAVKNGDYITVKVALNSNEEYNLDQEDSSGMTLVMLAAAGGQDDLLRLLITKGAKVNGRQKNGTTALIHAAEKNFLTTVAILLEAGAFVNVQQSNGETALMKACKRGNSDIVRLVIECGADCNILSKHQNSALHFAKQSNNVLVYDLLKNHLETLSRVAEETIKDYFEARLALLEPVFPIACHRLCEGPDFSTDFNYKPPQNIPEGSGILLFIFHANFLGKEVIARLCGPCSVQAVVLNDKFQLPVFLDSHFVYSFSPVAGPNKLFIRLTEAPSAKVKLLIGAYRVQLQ
Summary of the method: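 AlphaScreen proximity signal from streptavidin donor and Ni-chelate acceptor beads (10 ug/mL each) reported binding of MPP8 to trimethyl-K9 H3(1-18) peptide, both at 50 nM. The complex formed 30 min before a 30 min compound exposure at room temperature, in PBS pH 7.4.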

[8] = target: Chromobox protein homolog 1 (Homo sapiens) (UniProt P83916); assay: qHTS Validation Assay for Inhibitors of HP1-beta Chromodomain Interactions with Methylated Histone Tails (AID 488953); also: nearly all actives have a fitted effect of over 50% in size; also: potency is read from the fitted curve at half-maximal effect
Chain of Chromobox protein homolog 1 (Homo sapiens) (P83916 whole entry, looked up): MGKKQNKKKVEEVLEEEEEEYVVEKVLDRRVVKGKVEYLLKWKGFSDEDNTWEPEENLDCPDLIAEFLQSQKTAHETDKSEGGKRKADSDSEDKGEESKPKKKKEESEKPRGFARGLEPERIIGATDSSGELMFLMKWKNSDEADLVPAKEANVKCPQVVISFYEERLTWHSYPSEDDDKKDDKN
Summary of the method: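 Measured as loss of AlphaScreen luminescence from streptavidin donor and nickel acceptor beads (10 ug/mL final) bridging HP1-beta and biotin-H3(1-18)K9me3, each 50 nM. Compounds met the preassembled complex for 30 min at RT.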

[9] = target: Methanococcus maripaludis chaperonin (MmCpn) (UniProt Q6LX38); assay: High-Throughput Screening for Modulators of Cytosolic Chaperonin Activity: MmCpn Primary Screen (AID 488978);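 also: 50 nM MmCpn enzyme hydrolysing 30 µM ATP at 37 °C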
Chain of Methanococcus maripaludis chaperonin (MmCpn) (Q6LX38 1-543): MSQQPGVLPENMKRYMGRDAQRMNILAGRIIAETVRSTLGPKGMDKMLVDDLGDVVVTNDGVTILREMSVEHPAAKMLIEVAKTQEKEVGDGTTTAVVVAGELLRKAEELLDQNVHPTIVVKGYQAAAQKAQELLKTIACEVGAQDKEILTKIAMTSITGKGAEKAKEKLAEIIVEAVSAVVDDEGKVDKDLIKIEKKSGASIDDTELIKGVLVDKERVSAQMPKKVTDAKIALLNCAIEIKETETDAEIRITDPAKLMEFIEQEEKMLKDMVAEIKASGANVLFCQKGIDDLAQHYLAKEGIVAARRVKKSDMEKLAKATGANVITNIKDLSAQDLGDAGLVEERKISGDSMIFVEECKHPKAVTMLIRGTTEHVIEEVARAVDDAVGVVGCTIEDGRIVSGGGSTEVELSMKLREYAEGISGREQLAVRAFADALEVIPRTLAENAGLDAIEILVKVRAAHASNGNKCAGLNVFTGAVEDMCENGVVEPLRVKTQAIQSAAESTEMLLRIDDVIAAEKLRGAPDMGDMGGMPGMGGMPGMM
Summary of the method: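 ATPase activity of 50 nM MmCpn was assayed with 30 uM ATP, 10 minutes at 37C, after a 5 min compound preincubation at room temperature. ADP production was read as HTRF emission at 590 and 665 nm.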

[10] = target: Transient receptor potential cation channel subfamily V member 1 (Homo sapiens) (UniProt Q8NER1); assay: HTS Assay for Compounds that Act as Enhancers of the Vanilloid Receptor 1 (AID 488979)
Chain of Transient receptor potential cation channel subfamily V member 1 (Homo sapiens) (Q8NER1 whole entry, looked up): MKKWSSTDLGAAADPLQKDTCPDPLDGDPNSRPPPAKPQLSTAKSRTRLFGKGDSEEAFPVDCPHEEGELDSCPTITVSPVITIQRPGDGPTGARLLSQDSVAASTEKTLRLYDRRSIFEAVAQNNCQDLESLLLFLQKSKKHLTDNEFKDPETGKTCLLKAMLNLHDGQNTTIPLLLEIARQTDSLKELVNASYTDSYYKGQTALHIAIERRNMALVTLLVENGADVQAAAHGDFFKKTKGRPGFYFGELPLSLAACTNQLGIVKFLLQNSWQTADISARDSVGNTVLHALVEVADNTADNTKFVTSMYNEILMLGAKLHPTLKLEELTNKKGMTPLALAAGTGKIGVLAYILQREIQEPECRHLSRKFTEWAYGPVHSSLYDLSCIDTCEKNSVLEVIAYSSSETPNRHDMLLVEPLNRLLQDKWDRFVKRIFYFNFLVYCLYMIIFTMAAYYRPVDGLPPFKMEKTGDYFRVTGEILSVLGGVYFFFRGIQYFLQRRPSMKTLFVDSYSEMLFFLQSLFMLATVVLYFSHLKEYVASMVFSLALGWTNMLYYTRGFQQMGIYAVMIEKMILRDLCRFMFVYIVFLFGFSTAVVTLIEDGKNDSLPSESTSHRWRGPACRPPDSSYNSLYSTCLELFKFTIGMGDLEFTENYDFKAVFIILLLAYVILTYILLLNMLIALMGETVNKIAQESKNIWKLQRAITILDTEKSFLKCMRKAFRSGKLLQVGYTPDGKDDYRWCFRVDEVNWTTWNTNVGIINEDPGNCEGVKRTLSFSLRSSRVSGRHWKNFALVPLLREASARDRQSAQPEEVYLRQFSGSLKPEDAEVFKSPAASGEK
Summary of the method: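 TRPV1-expressing cells loaded with Fluo-8 calcium dye; compounds added and calcium influx read kinetically for 3 min (agonist phase), then capsaicin at EC20 added and read 2 min more for enhancement. Fluorescence ex 480/em 520 nm.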

[11] = target: Thyrotropin receptor (Homo sapiens) (UniProt P16473); assay: qHTS Assay for Antagonists of the Thyroid Stimulating Hormone Receptor (AID 488980); also: series mostly up to about 58 µM
Chain of Thyrotropin receptor (Homo sapiens) (P16473 whole entry, looked up): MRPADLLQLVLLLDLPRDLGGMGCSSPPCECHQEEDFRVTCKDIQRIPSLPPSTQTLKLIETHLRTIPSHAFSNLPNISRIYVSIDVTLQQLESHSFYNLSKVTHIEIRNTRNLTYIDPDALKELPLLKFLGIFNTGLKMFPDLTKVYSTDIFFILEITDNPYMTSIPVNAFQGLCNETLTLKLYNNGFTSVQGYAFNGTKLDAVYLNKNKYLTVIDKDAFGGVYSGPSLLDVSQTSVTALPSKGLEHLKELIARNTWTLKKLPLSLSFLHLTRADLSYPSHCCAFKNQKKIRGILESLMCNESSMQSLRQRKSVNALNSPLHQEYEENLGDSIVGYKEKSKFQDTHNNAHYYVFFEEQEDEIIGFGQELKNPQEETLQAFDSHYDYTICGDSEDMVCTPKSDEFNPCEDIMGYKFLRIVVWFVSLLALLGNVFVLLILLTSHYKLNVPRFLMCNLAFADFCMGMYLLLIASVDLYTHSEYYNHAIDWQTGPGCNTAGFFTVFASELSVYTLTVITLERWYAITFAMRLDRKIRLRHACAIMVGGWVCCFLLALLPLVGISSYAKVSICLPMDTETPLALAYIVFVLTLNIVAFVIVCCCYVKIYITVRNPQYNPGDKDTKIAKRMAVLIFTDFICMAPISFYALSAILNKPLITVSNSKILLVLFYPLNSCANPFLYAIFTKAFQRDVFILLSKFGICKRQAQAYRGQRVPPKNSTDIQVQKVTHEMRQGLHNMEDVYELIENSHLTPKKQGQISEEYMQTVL
Summary of the method: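 Inhibition of cAMP raised by EC80 TSH (4 nM final) was read by HTRF, with lysate cAMP competing against cAMP-d2 for cryptate antibody after 30 min at room temperature. The cells were transfected HEK293 held in phosphodiesterase inhibitor RO 20-1724 at 70 uM.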

[12] = target: D(1A) dopamine receptor (Homo sapiens) (UniProt P21728); assay: HTS Assay for Allosteric Agonists of the Human D1 Dopamine Receptor: Primary Screen for Agonists (AID 488981)
Chain of D(1A) dopamine receptor (Homo sapiens) (P21728 whole entry, looked up): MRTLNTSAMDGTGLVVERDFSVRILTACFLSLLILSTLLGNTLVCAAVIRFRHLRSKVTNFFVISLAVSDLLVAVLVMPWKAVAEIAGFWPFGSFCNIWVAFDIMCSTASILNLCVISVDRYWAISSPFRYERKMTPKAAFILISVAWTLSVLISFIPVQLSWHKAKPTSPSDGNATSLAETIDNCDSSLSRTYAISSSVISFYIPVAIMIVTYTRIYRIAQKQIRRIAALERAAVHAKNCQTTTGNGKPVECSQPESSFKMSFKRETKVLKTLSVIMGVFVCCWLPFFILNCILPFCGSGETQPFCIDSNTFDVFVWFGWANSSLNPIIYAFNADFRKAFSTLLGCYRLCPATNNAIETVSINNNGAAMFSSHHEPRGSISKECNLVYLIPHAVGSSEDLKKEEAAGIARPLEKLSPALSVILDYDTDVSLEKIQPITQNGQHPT
Summary of the method: (§1)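 Tetracycline-induced HEK293 T-REx cells force-coupled to calcium signalling were incubated overnight at 30 C and dye-loaded at room temperature. Calcium flux over 180 s after compound addition flagged agonists; a further 180 s read after EC20 dopamine flagged potentiators.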

[13] = target: D(1A) dopamine receptor (Homo sapiens) (UniProt P21728); assay: HTS Assay for Allosteric Agonists of the Human D1 Dopamine Receptor: Primary Screen for Potentiators (AID 488982)
Summary of the method: as §1

[14] = target: D(1A) dopamine receptor (Homo sapiens) (UniProt P21728); assay: HTS Assay for Allosteric Agonists of the Human D1 Dopamine Receptor: Primary Screen for Antagonists (AID 488983);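 also: calcium flux response to an EC80 dopamine challenge measured with no-wash dye; nearly all actives have a fitted effect of over 65% in size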
Summary of the method: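 Screening of inducible HEK293 T-REx D1 cells: compound first, EC80 dopamine 180 s later, each phase read kinetically for calcium over 180 s.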

[15] = Validation screen for small molecules that induce genotoxicity in human embryonic kidney (HEK293T) cells expressing luciferase-tagged ELG1 (AID 493106); also: potency is read from the fitted curve at half-maximal effect
Summary of the method: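 Reporter-gene quantitative HTS in HEK293T cells carrying luciferase-tagged ELG1, whose level climbs under genotoxic stress. Compound exposure lasts 16 hr at 37 °C before luciferase detection.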

[16] = target: Thyrotropin-releasing hormone receptor (Homo sapiens) (UniProt P34981); assay: qHTS for Small Molecule Agonists and Allosteric Enhancers of Human TRH Receptor: Validation Screen for Agonists (AID 493127;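 active = calcium activation more than 3 SD above the typical response in the agonist read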;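 also: intracellular calcium rise by fluo-8 fluorescence before TRH EC20 addition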); conditions: TRH receptor agonist cell assay; at 2 µM; stronger effect = higher value
Chain of Thyrotropin-releasing hormone receptor (Homo sapiens) (P34981 whole entry, looked up): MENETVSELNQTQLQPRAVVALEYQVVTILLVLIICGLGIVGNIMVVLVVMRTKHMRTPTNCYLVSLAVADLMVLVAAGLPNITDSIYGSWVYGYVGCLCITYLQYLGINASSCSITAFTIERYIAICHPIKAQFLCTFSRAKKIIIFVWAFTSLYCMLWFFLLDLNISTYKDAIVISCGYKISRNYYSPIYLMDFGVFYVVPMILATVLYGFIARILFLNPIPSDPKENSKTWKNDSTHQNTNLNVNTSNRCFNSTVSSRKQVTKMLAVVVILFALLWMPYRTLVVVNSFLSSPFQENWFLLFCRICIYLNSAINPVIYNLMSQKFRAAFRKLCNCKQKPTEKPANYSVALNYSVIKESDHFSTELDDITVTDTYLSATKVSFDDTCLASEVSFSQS
Summary of the method: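 Gq-coupled calcium mobilization in TRHR cells after compound addition, monitored kinetically with fluo-8 dye on an FDSS reader.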

[17] = target: ATPase family AAA domain-containing protein 5 (Homo sapiens) (UniProt Q96QE3); assay: Validation screen for small molecules that inhibit ELG1-dependent DNA repair in human embryonic kidney (HEK293T) cells expressing luciferase-tagged ELG1 (AID 493107);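 also: cells co-treated with the DNA-damaging agent 5-fluorouridine alongside compound; series mostly up to about 46 µM; inhibitors lower the ELG1-luciferase luminescence signal; nearly all actives have a fitted effect of over 70% in size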
Summary of the method: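 Quantitative HTS in HEK293T cells carrying luciferase-tagged ELG1, stimulated with 5-fluorouridine alongside compound for 16 hr. Loss of luciferase signal marks inhibition of ELG1 response.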

[18] = target: ATP-dependent 6-phosphofructokinase (Trypanosoma brucei brucei) (UniProt O15648); assay: qHTS Assay to Find Inhibitors of T. brucei phosphofructokinase: hit validation (AID 492961);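 also: luminescence reports ADP formed as PFK phosphorylates fructose-6-phosphate with ATP; series mostly up to about 51 µM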
Summary of the method: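 Percent activity derived from corrected luminescence, normalized between 0x and 1x enzyme controls, then fitted to concentration-response curves. Conditions: 1.25 nM PFK, 0.1 mM ATP, 0.5 mM F6P, 45 min RT.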

Row | SMILES | outcome [1] | Potency [2] | Potency [3] | outcome [4] | Potency [5] | Potency [6] | Potency [7] | Potency [8] | outcome [9] | outcome [10] | outcome [11] | Potency [12] | Potency [13] | Potency [14] | Potency [15] | activation [16] | Potency [17] | outcome [18]
1 | Cc1nc2c(OCc3ccccc3)cccn2c1CC#N | inactive | inactive | inactive | inactive | inactive | inactive | inactive | inactive | inactive | inactive | inactive | inactive | inactive | inactive | inactive | 0.25% (inactive) | – | –
2 | O=C(O)c1cc(=O)cc(C(=O)O)[nH]1 | inactive | inactive | inactive | inactive | inactive | inactive | inactive | inactive | inactive | inactive | inactive | inactive | – | inactive | inactive | 0.75% (inactive) | inactive | –
3 | Cc1cc2c(cc1Cl)N(C(=O)Nc1ccnc3ccccc13)CC2 | inactive | inactive | inactive | inactive | inactive | inactive | – | inactive | – | inactive | inactive | inactive | inactive | inactive | inactive | 1.44% (inactive) | inactive | –
4 | Cn1cc(C(=O)OCC2CCN(CCNS(C)(=O)=O)CC2)c2ccccc21 | inactive | inactive | inactive | inactive | inactive | inactive | – | inactive | inactive | inactive | inactive | inactive | inactive | inactive | inactive | 0.688% (inactive) | inactive | –
5 | CC1CNCCN1S(=O)(=O)c1cccc2cnccc12 (configuration not stated) | inactive | inactive | inactive | inactive | inactive | inactive | inactive | inactive | inactive | inactive | inactive | inactive | – | inactive | inactive | 1.25% (inactive) | – | –
6 | CCC1(O)CC2CN(CCc3c([nH]c4ccccc34)[C@@](C(=O)OC)(c3cc4c(cc3OC)N(C=O)C3[C@]45CCN4CC=C[C@@](CC)([C@@H](OC(C)=O)[C@]3(O)C(=O)OC)[C@H]45)C2)C1 (some centres not stated) | inactive | 117 nM (active) | 131 nM (active) | inactive | inactive | inactive | inactive | – | inactive | – | inactive | – | inactive | inactive | 920 nM (active) | 0.188% (inactive) | – | –
7 | c1ccc(C2CN3CCSC3=N2)cc1 (configuration not stated) | inactive | inactive | inactive | inactive | inactive | inactive | inactive | inactive | inactive | inactive | inactive | inactive | inactive | – | inactive | -0.188% (inactive) | inactive | inactive
8 | Nc1ccc(N2C(=O)c3ccccc3C2=O)c(Cl)c1 | inactive | inactive | inactive | inactive | inactive | inactive | inactive | inactive | inactive | inactive | inactive | inactive | inactive | inactive | inactive | -4.94% (inactive) | – | –
9 | CCCn1c(=O)c2c(ncn2C)n(CCC)c1=O | inactive | inactive | inactive | inactive | inactive | inactive | inactive | inactive | inactive | inactive | inactive | inactive | – | inactive | inactive | 0.5% (inactive) | inactive | –
10 | CCOC(=O)C12CC1/C(=N/O)c1ccccc1O2 (configuration not stated) | inactive | inactive | inactive | inactive | inactive | inactive | inactive | inactive | inactive | inactive | inactive | – | inactive | inactive | inactive | -3.94% (inactive) | – | –
11 | COc1ccc2c(c1)c(CC(=O)O)c(C)n2C(=O)c1ccccc1 | inactive | inactive | inactive | inactive | inactive | inactive | inactive | inactive | inactive | inactive | inactive | – | inactive | inactive | inactive | 0.812% (inactive) | inactive | –
12 | [N-]=[N+]=Nc1ccc(C(=O)CSC[C@H](NC(=O)CC[C@H](N)C(=O)O)C(=O)NCC(=O)O)cc1 | inactive | inactive | inactive | inactive | inactive | inactive | 35.5 µM (active) and inactive | 39800 nM (active) | inactive | inactive | inactive | – | – | inactive | inactive | 1.12% (inactive) | inactive | –
13 | O=C(O)C1=CCCNC1 | inactive | inactive | inactive | inactive | inactive | inactive | inactive | – | inactive | inactive | inactive | inactive | – | inactive | inactive | 0.875% (inactive) | inactive | –
14 | COc1ccc2c(c1)CCC1C2CC[C@@]2(C)C1CC[C@@H]2NCCCCCCN1C(=O)C=CC1=O (some centres not stated) | inactive | inactive | inactive | inactive | inactive | inactive | – | – | inactive | inactive | inactive | inactive | inactive | inactive | inactive | 0.25% (inactive) | inactive | –
15 | CCCCCCC/C=C\CCCCCCCCC(=O)O | inactive | inactive | inactive | inactive | inactive | inactive | inactive | inactive | inactive | inactive | inactive | inactive | – | inactive | inactive | 1.5% (inactive) | inactive | –
